Inconclusive results are not listed. Unmarked numbers belong to inactive results. Activity calls are given as the source filed them. The call rests on the fitted dose curve.
Biological target: Acetylcholinesterase (Homo sapiens) (UniProt P22303)
Experiment: Acetylcholinesterase (AChE) small molecule antagonists: fluorescence cell-based qHTS assay (AID 1347398); further: nearly all actives have a fitted effect of over 50% in size
Settings: SH-SY5Y cells; Potency: AChE activity; outcome: AChE activity; series mostly up to 115 µM; activity change, negative = inhibition: at the top concentration
In short: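 Cells (SH-SY5Y) attached overnight, were dosed with compound or DMSO vehicle for 30 min at 37 C, and then incubated 40 min at room temperature with acetylthiocholine and Thiolite Green; green fluorescence indexed AChE activity.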
On the % scale 0 is the no-effect control and ±100 the full control effect.

Sequence of Acetylcholinesterase (Homo sapiens) (P22303 whole entry, looked up): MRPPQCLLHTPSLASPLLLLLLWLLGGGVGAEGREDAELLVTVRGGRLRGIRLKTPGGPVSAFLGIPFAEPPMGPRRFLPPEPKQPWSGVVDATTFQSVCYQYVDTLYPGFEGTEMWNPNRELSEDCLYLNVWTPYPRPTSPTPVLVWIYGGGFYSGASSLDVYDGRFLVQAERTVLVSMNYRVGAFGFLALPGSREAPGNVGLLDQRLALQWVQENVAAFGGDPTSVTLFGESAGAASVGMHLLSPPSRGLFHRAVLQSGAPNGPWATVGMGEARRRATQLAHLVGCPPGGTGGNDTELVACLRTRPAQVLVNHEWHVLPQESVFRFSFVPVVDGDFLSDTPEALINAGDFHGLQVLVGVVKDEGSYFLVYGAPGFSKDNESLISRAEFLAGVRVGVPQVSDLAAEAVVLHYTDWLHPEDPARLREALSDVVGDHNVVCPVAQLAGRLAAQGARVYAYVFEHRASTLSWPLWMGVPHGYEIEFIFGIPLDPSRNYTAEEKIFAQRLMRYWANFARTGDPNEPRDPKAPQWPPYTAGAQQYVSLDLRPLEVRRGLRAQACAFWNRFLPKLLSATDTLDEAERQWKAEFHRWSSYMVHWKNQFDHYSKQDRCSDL

Structure (SMILES) | Potency | activity change, negative = inhibition
Nc1cc([N+](=O)[O-])ccc1O | inactive | 
CC(C)(C)c1ccc(CCC=O)cc1 |  | -1.33%
CCCCC(CC)COC(C)=O (stereo unspecified) | inactive | 
O[C@@H](COc1cccc2ncccc12)CN1CCN(C2c3ccccc3[C@@H]3[C@H](c4ccccc42)C3(F)F)CC1 (stereo partly specified) |  | 4.52% [at 53.7 µM]
COc1ccc2c(c1)c(CC(=O)O)c(C)n2C(=O)c1ccc(Cl)cc1 | inactive | 
CC(=O)OC(C)C | inactive | 
CC(C)=CCC/C(C)=C/C=O | inactive | 
O=S(=O)(O)c1cccc2ccccc12 |  | 1.84%
Cc1c(F)c(N2CCNC(C)C2)cc2c1c(=O)c(C(=O)O)cn2C1CC1 (stereo unspecified) |  | 1.3% [at 53.7 µM]
CCCC(C)C(=O)O (stereo unspecified) |  | -0.386%
C[C@]12CC[C@@H]3c4ccc(O)cc4CC[C@H]3[C@@H]1CC[C@H]2O | inactive | 
C=C1C[C@H]2[C@@H]3C=C(C)C4=CC(=O)CC[C@]4(C)[C@H]3CC[C@]2(C)[C@@]1(OC(C)=O)C(C)=O | inactive | 
CCN(CCCc1ccccc1)CCCc1ccccc1 |  | -18.9% [at 53.7 µM]
CCCCS(=O)(=O)N[C@@H](Cc1ccc(OCCCCC2CCNCC2)cc1)C(=O)O |  | -9.85% [at 53.7 µM]
CCCC(=O)Nc1ccc(O)c(C(C)=O)c1 |  | 9.65% [at 53.7 µM]
NC(=O)C1(N2CCCCC2)CCN(CCCC(=O)c2ccc(F)cc2)CC1 |  | -4.34% [at 53.7 µM]
C=C(C)C1CC=C(C)C(OC(C)=O)C1 (stereo unspecified) | inactive | 
CCOc1ccc2nc(S(N)(=O)=O)sc2c1 |  | 2.13% [at 53.7 µM]
O=CCCCC=O | inactive | 
COc1ccc(COC(C)=O)cc1 | inactive | 
CCCOc1ccc(S(=O)(=O)N2CCN(CC)CC2)cc1-c1nc2c(CC)n(Cc3ccccn3)nc2c(=O)[nH]1 |  | -13.4%
